Results on 14 compounds are retold here after PubChem BioAssay.

Experiment [1] in a line: inhibitors of TNFa-induced NFkB p65 translocation, primary screen, imaging, HUVEC, MLSMR starter and 10KST1 sets (AID 438).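 Also: compound added about 3h40 before a 20 min TNFalpha stimulation.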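 As to inhibition: signal is the nuclear over cytoplasmic p65 intensity ratio per well.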 The conditions noted are these: HUVEC TNFa-induced p65 nuclear translocation; cell count: measured here: nuclei count (cytotoxicity indicator), at 2.08 µM; inhibition: at 2 µM, stronger effect = higher value, 0% TNFa-plus-vehicle, 100% no-TNFa wells.
The nature of experiment [2]: inhibitors of mutant huntingtin aggregation, primary screen, imaging, exon1htt(103Q)mCFP cells, high-content imaging (AID 483;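 active = visual image review flags a hit and inhibition of aggregation exceeds 20%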;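 also: compound exposure lasted 3 days before fixation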;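 as to nuclei count: percent of the per-plate median nuclei count of sample wells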). The conditions noted are these: exon1htt(103Q)mCFP cell line, aggregate imaging, at 2 µM; inhibition of aggregation: stronger effect = higher value; nuclei count: measured here: cell count, toxicity.
A short description of experiment [3]: inhibitors of E-selectin induction by TNFa, primary screen, imaging, HUVEC, immunofluorescence, MLSMR starter and 10KST1 sets (AID 487;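 active = visually confirmed hit in the image check and inhibition above 20%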;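 as to inhibition: signal is fraction of cell area covered by stained E-selectin grains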;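 as to nuclei count: 100% = median nuclei count of all wells on the same plate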). The conditions noted are these: HUVEC TNFalpha-induced E-selectin immunofluorescence imaging, at 2 µM; inhibition: stronger effect = higher value; nuclei count: measured here: cell number, toxicity.
Experiment [4] has as its target Voltage-gated potassium channel subunit beta-2 (Rattus norvegicus) (UniProt P62483). Description: KvBeta enzyme negative modulators, primary screen, biochemical, NADPH fluorescence (AID 622;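 active = fluorescence slope higher than the sample average by over 3 SD, cut at about -0.22 in these data, passing the limit was not always enough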;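 also: slope of raw intensity against log time taken from 70 to 1610 s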). The conditions noted are these: recombinant KvBeta, 4-cyanobenzaldehyde reduction, at 10 µM, stronger effect = higher value.
For experiment [5] the target is unchanged. Kind of experiment: KvBeta positive modulators, primary screen, biochemical, NADPH fluorescence (AID 623;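 active = NADPH fluorescence slope more negative than the mean of all samples by about 3 SD, 99.7% confidence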;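 also: fluorescence intensity change per second fitted from 20 to 320 s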). The conditions noted are these: Recombinant KvBeta, NADPH fluorescence decrease slope, 10 min; at 10 µM; stronger effect = lower value.
The target of experiment [6] is Alpha-2C adrenergic receptor (Homo sapiens) (UniProt P18825). Description: modulators of alpha2C/GIRK thallium flux, primary screen, cell-based, HEK293 alpha2C/GIRK1/2 (AID 624;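 active = fluorescence slope after compound addition differing from the mean of all screened samples at 99.7% confidence, in either direction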;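 also: slope of fluorescence ratio to pre-addition baseline per second over 15 to 24 s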). The conditions noted are these: thallium flux BTC fluorescence, at 10 µM, actives lie on both sides.
The nature of experiment [7]: inhibitors of Sendai virus-induced IRF3 signaling, primary screen, TLR/RLR signaling modifier project, cell-based, Sendai virus stimulus, luciferase, 10K MLSCN set (AID 602276;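 active = inhibition at or above 50% at 10 µM; inactive = inhibition below 50%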;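 also: firefly luciferase from ISG56 promoter only with Renilla not read in this screen; 0% = Sendai virus plus DMSO and 100% = medium plus DMSO without virus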). Conditions: HEK293 RL24 IRF3 luciferase reporter, at 10 µM, stronger effect = higher value.
The nature of experiment [8]: inhibitors of poly I:C-induced TLR3 signaling, primary screen, cell-based, poly I:C stimulus, luciferase, 10K MLSCN set (AID 602277;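 active = inhibition of the reporter signal at or above 50%; inactive = inhibition below 50%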). Conditions: HEK293-TLR3 RL24 IRF3 luciferase reporter, at 10 µM, stronger effect = higher value.

SMILES strings stand for the structures. Activity calls are given as the source filed them.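 The calls were made as follows, unless noted: active = inhibition above 20% together with a positive visual image hit; inconclusive = visual image hit but inhibition not above 20%; inactive = no visual image hit.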

Alpha-2C adrenergic receptor (Homo sapiens), sequence (P18825 whole entry, looked up): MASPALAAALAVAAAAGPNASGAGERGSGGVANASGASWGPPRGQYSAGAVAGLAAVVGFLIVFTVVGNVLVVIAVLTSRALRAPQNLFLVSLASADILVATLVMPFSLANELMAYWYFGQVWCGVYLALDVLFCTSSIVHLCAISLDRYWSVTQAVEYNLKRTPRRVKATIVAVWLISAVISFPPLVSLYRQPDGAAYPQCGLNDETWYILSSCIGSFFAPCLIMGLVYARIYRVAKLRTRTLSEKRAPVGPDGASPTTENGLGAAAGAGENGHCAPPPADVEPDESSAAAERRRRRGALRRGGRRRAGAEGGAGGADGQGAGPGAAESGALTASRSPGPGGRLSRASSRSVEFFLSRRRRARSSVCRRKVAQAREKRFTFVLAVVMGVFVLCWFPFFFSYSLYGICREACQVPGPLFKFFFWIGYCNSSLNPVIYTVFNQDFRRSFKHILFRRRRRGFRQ
Voltage-gated potassium channel subunit beta-2 (Rattus norvegicus), sequence (P62483 whole entry, looked up): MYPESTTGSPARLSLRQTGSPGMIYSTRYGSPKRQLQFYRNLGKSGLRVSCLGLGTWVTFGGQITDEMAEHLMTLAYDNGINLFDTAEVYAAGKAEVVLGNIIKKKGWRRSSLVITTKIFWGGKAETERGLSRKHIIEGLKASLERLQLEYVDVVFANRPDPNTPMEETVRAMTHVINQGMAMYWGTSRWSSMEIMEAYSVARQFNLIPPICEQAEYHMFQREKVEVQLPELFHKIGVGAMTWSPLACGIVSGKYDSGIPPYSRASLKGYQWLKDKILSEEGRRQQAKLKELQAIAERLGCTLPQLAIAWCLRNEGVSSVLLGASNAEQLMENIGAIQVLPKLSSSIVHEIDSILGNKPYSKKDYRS

As to `O=C(Nc1ccc(N2CCCCC2)cc1)c1ccc(F)cc1`, the cell count in experiment [1] worked out at 420. The inhibition was 0.3% (inactive) in experiment [1], -134% (inactive) in experiment [3], -44.9% (inactive) in experiment [7] and -140% (inactive) in experiment [8]. Also, in experiment [2], the inhibition of aggregation is -17.8% (inactive). Moreover, the nuclei count in experiment [2] was 111%; in experiment [3], 122%. The fluorescence slope in experiment [4] was -0.401 (inactive). In addition, the NADPH fluorescence slope in experiment [5] is -0.000159 (inactive). Moreover, the slope in experiment [6] is 0.00518 (inactive).
Turning to `COc1ccc(C2CC(c3ccc(Cl)cc3Cl)Nc3nc(N)nn32)cc1` (centres undefined), in experiment [1], the cell count stood at 578. For the same compound, the inhibition in experiment [1] was 2.3% (inactive); in experiment [3], -10.3% (inactive); in experiment [7] it was 13.9% (inactive); in experiment [8] it was 36.6% (inactive). In addition, the inhibition of aggregation in experiment [2] was -1.8% (inactive). Further, the nuclei count is 105% in experiment [2] and 102% in experiment [3]. Moreover, the fluorescence slope in experiment [4] was -0.593 (inactive). The NADPH fluorescence slope in experiment [5] is 1.1e-05 (inactive). Moreover, in experiment [6], the slope was 0.00847 (inactive).
Take `CCCC(=O)NCCc1cc2c(C)ccc(C)c2[nH]c1=O`: in experiment [1], the cell count was 592. Moreover, the inhibition in experiment [1] was -4.8% (inactive); in experiment [3], -9% (inactive); in experiment [7], 9% (inactive); in experiment [8], 10.9% (inactive). In addition, the inhibition of aggregation in experiment [2] is -1.1% (inactive). The nuclei count worked out at 114% in experiment [2] and 117% in experiment [3]. In experiment [4], the fluorescence slope was -0.557 (inactive). The NADPH fluorescence slope in experiment [5] was -2.9e-05 (inactive). Further, in experiment [6], the slope was 0.00601 (inactive).
As for `CCOC(=O)c1c(C)[nH]c(C(=O)CSc2nc3ccccc3o2)c1C`, in experiment [1], the cell count was 479. Moreover, the inhibition in experiment [1] was 10.6% (inactive); in experiment [3] it was 28.7% (inactive); in experiment [7], -1.31% (inactive); in experiment [8], 0.358% (inactive). In addition, in experiment [2], the inhibition of aggregation was -23.1% (inactive). Moreover, the values for the nuclei count in experiment [2] and in experiment [3] were 107% and 94.5%, respectively. Besides, the fluorescence slope in experiment [4] is -0.3 (inactive). Further, the NADPH fluorescence slope in experiment [5] was 1.8e-05 (inactive). Also, the slope in experiment [6] was 0.00682 (inactive).
On to `O=C(/C=C1\NC2(CCCC2)Cc2ccccc21)N1CCOCC1`, for which the cell count in experiment [1] worked out at 637. Moreover, the inhibition is -1.6% (inactive) in experiment [1], -93.5% (inactive) in experiment [3], 14.1% (inactive) in experiment [7] and 16.1% (inactive) in experiment [8]. Also, the inhibition of aggregation in experiment [2] is -19.3% (inactive). For the same compound, the nuclei count in experiment [2] came out at 88.6%; in experiment [3], 134%. Also, in experiment [4], the fluorescence slope is -0.534 (inactive). Moreover, the NADPH fluorescence slope in experiment [5] was -4.8e-05 (inactive). In experiment [6], the slope is 0.00501 (inactive).
Regarding `CCc1ccc2[nH]c(=O)c(C(c3nnnn3CC3CCCO3)N3CCCc4ccccc43)cc2c1` (centres undefined), in experiment [1], the cell count is 339. Also, the inhibition in experiment [1] is -8.5% (inactive); in experiment [3] it was 22.4% (inactive); in experiment [7], 22.7% (inactive); in experiment [8] it was 32.6% (inactive). For the same compound, in experiment [2], the inhibition of aggregation was 12.7% (inactive). Moreover, the nuclei count in experiment [2] is 87.5%; in experiment [3] it was 97.3%. Further, the fluorescence slope in experiment [4] is -0.422 (inactive). In addition, the NADPH fluorescence slope in experiment [5] is -4.4e-05 (inactive). Besides, the slope in experiment [6] is 0.00442 (inactive).
In the case of `CCCCCc1c(C)nc(Nc2nc(C)c3cc(OC)ccc3n2)[nH]c1=O`, the cell count in experiment [1] is 411. Further, the inhibition in experiment [1] is 5% (inactive); in experiment [3] it was 9.5% (inactive); in experiment [7], 12.6% (inactive); in experiment [8], -6.69% (inactive). Also, the inhibition of aggregation in experiment [2] was 7.6% (inactive). Besides, the nuclei count was determined as 84.7% in experiment [2] and 98% in experiment [3]. The fluorescence slope in experiment [4] is -0.598 (inactive). In experiment [5], the NADPH fluorescence slope is 1.7e-05 (inactive). In experiment [6], the slope was 0.00896 (inactive).
Turning to `c1ccc(-n2ncc3c(NCc4cccs4)ncnc32)cc1`, the cell count in experiment [1] was 338. For the same compound, the inhibition was -5.7% (inactive) in experiment [1], -3.7% (inactive) in experiment [3], -19.7% (inactive) in experiment [7] and -78.7% (inactive) in experiment [8]. The inhibition of aggregation in experiment [2] is -6% (inactive). In addition, the nuclei count in experiment [2] is 94.4%; in experiment [3] it was 118%. Moreover, the fluorescence slope in experiment [4] was -0.415 (inactive). In experiment [5], the NADPH fluorescence slope was -4.2e-05 (inactive). Moreover, the slope in experiment [6] is 0.00561 (inactive).
Take `O=C(NC1CCCCC1)C(c1ccccc1)N(Cc1ccco1)C(=O)Cn1cnc2ccccc21` (centres undefined): in experiment [1], the cell count was found to be 375. Also, the inhibition in experiment [1] was -1.6% (inactive); in experiment [3], -70.5% (inactive); in experiment [7], 9.18% (inactive); in experiment [8], 20.8% (inactive). In addition, in experiment [2], the inhibition of aggregation is -19.6% (inactive). Also, the nuclei count in experiment [2] is 114%; in experiment [3] it was 108%. Besides, the fluorescence slope in experiment [4] was -0.586 (inactive). Moreover, the NADPH fluorescence slope in experiment [5] is -3.7e-05 (inactive). Further, the slope in experiment [6] is 0.00243 (inactive).
On to `CCOC(=O)c1[nH]c2ccccc2c1NC(=O)C(C)(C)C`, for which the cell count in experiment [1] worked out at 692. In addition, the inhibition is -10.7% (inactive) in experiment [1], -30.2% (inactive) in experiment [3], 13.4% (inactive) in experiment [7] and 45.1% (inactive) in experiment [8]. For the same compound, in experiment [2], the inhibition of aggregation was -8.7% (inactive). In addition, the nuclei count in experiment [2] turned out to be 117%; in experiment [3], 105%. Moreover, the fluorescence slope in experiment [4] was -0.586 (inactive). In addition, the NADPH fluorescence slope in experiment [5] is -4.7e-05 (inactive). In experiment [6], the slope was 0.00597 (inactive).
With `O=C(NCc1ccco1)c1cc2cc3ccc(Cl)cc3nc2o1`, the cell count in experiment [1] worked out at 198. The inhibition in experiment [1] was -4.9% (inactive); in experiment [3], -23.3% (inactive); in experiment [7], -5.73% (inactive); in experiment [8], -43.3% (inactive). For the same compound, the inhibition of aggregation in experiment [2] is 12.7% (inactive). The nuclei count amounted to 105% in experiment [2] and 118% in experiment [3]. Also, the fluorescence slope in experiment [4] is -0.489 (inactive). In experiment [5], the NADPH fluorescence slope is -3.4e-05 (inactive). The slope in experiment [6] was 0.00854 (inactive).
With `O=C(CSCc1cccs1)N1CCCC1`, the cell count in experiment [1] worked out at 228. Besides, the inhibition in experiment [1] was 3.9% (inactive); in experiment [3], 18.9% (inactive); in experiment [7] it was -30.1% (inactive); in experiment [8], -81.3% (inactive). In experiment [2], the inhibition of aggregation is -13.9% (inactive). Besides, the values for the nuclei count in experiment [2] and in experiment [3] were 95% and 87.8%, respectively. For the same compound, the fluorescence slope in experiment [4] is -0.528 (inactive). In addition, the NADPH fluorescence slope in experiment [5] is -1.2e-05 (inactive). For the same compound, the slope in experiment [6] was 0.00575 (inactive).
For the compound `O=C(c1ccc(Br)o1)N1CCN(c2ccc3nnc(-c4ccccc4)n3n2)CC1`, the cell count in experiment [1] came to 634. The inhibition was -0.5% (inactive) in experiment [1], -91.9% (inactive) in experiment [3], -4.83% (inactive) in experiment [7] and -337% (inactive) in experiment [8]. For the same compound, the inhibition of aggregation in experiment [2] is 3% (inactive). The nuclei count in experiment [2] was found to be 80.7%; in experiment [3] it was 120%. Besides, the fluorescence slope in experiment [4] is -0.602 (inactive). The NADPH fluorescence slope in experiment [5] is -3.4e-05 (inactive). For the same compound, the slope in experiment [6] is 0.00664 (inactive).
`CCOc1cccc(-c2nnc3sc(COc4ccc(OC)cc4)nn23)c1`: the cell count in experiment [1] is 534. In addition, the inhibition in experiment [1] was 7.7% (inactive); in experiment [3], -93.7% (inactive); in experiment [7], 7.6% (inactive); in experiment [8], 17.6% (inactive). In addition, the inhibition of aggregation in experiment [2] is -2.2% (inactive). The results for the nuclei count in experiment [2] and in experiment [3] were 95.7% and 118%, respectively. The fluorescence slope in experiment [4] was -0.433 (inactive). Further, in experiment [5], the NADPH fluorescence slope is -3.1e-05 (inactive). Besides, in experiment [6], the slope is 0.00731 (inactive).
